In the library only some 10% were active in any assay of this set; here they are far more common.
BAZ2B inh = inhibitors of human BAZ2B bromodomain; Potency, µM (doses to about 114 µM), for the others: top-dose activity change, negative = inhibition, hits mostly inhibitors; AID 504333; 4.4% of 360,000 active; AlphaScreen BAZ2B-H3K14Ac peptide displacement; Q9UIF8; note: % is set by controls: 0 for no effect and ±100 for the full control effect; nearly all actives have a fitted effect of over 60% in size
Target sequence (Q9UIF8 whole entry, looked up): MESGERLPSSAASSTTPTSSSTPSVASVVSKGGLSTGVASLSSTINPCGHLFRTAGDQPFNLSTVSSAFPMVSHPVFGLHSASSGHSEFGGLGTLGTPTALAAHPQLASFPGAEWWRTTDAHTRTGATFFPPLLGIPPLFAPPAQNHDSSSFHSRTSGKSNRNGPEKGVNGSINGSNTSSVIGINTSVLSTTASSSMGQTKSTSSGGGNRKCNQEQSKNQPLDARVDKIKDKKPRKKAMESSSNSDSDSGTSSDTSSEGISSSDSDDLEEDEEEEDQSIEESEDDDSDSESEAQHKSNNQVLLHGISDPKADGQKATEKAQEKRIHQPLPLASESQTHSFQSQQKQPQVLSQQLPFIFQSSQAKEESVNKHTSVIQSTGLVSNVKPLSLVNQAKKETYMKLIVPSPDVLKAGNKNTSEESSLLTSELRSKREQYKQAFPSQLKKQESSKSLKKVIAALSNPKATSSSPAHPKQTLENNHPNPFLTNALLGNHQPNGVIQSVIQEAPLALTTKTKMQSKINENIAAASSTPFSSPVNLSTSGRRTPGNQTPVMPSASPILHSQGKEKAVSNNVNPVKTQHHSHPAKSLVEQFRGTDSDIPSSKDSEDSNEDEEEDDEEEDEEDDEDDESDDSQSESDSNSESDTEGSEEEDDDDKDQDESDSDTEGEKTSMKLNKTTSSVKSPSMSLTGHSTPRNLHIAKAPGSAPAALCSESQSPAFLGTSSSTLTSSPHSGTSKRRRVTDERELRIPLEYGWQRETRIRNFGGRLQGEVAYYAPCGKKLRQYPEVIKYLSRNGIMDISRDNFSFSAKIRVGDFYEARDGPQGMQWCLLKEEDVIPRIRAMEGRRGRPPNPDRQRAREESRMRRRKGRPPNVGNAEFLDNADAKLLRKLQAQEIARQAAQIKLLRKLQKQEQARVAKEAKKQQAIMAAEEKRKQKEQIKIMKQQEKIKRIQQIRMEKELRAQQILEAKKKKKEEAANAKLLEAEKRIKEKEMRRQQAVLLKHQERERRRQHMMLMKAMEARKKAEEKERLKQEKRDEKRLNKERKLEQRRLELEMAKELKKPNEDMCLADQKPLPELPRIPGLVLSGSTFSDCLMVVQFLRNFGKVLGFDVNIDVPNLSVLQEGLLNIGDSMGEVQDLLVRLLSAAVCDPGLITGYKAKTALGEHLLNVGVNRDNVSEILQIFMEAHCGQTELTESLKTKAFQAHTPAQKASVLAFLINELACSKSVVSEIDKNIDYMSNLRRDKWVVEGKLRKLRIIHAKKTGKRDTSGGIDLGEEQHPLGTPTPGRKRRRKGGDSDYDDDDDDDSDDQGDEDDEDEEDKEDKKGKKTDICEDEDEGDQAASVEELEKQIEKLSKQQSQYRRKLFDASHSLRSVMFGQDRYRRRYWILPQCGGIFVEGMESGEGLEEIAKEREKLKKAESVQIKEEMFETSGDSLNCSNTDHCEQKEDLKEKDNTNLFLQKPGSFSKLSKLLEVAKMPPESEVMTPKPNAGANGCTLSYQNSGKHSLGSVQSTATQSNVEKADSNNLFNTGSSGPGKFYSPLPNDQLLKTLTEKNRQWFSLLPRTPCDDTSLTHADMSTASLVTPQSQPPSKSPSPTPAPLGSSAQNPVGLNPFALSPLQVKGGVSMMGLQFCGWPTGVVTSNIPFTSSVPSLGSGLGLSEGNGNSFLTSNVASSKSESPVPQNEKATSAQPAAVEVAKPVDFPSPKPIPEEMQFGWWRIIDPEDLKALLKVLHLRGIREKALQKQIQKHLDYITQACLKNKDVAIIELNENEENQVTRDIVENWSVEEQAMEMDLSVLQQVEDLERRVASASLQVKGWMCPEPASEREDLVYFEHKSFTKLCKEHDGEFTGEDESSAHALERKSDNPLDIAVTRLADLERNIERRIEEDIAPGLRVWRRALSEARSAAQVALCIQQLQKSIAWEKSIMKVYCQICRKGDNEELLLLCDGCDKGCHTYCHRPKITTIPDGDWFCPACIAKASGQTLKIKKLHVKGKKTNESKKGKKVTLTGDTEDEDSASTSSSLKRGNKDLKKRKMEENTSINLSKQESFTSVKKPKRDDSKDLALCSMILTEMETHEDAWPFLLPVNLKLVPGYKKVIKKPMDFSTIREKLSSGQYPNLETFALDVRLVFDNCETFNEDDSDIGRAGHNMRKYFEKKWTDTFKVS
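In this displacement format the biotinylated H3(5-23) peptide acetylated at Lys14 serves as ligand at 50 nM, with BAZ2B at 50 nM in PBS pH 7.4 containing 0.01% Tween-20. Donor and acceptor beads are 10 ug/mL final.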
JMJD2A Tudor inh = inhibitors of human JMJD2A Tudor domain | O75164 | AlphaScreen JMJD2A-Tudor / H3K4me3 peptide binding | Potency, µM (top dose mostly 114 µM), for the others: at the top dose activity change, negative = inhibition, usual class: inhibitors | 4.4% of 390,000 active | AID 504339; note: % is set by controls: 0 for no effect and ±100 for the full control effect; nearly all actives have a fitted effect of over 50% in size
HP1b chromo inh = inhibitors of HP1-beta chromodomain binding to methylated histone tails | P83916 | AlphaScreen HP1-beta / biotin-H3K9me3 peptide binding | Potency, µM (highest dose often 114 µM), for inactives: at the top dose activity change, negative = inhibition, actives largely listed as inhibitors | 0.56% of 390,000 active; note: nearly all actives have a fitted effect of over 70% in size
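HP1-beta protein (50 nM final) preincubated 30 min at room temperature with biotinylated H3(1-18)K9me3 peptide (50 nM) in PBS pH 7.4, 0.01% Tween-20, then compound added for 30 min. AlphaScreen streptavidin donor/nickel chelate acceptor beads (10 ug/mL final), 30 min dark, luminescence read.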
GLS inh = inhibitors of human glutaminase (GLS); Potency, µM (series often up to 45.5 µM), for the others: at the top dose activity change, negative = inhibition, hits mostly inhibitors; 0.21% of 410,000 active; O94925; GLS enzymatic activity, qHTS titration; AID 624170; note: % is set by controls: 0 for no effect and ±100 for the full control effect
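Coupled fluorescence readout: glutamate oxidase/HRP/Amplex Red detect glutamate formed by hKGA from L-glutamine (1 mM solution added). Buffer 45 mM KH2PO4 pH 8.2, 0.02% Tween-20; reads at t0 and 30 min RT.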
G9a block = blocks human histone lysine methyltransferase G9a. Q96KQ7. G9a H3K9 monomethylation, AlphaScreen, 2 h. Potency, µM (series often up to 102 µM), without a hit: at the top dose activity, negative = inhibition, actives largely listed as inhibitors. 8.8% of 350,000 active. AID 504332; note: % is set by controls: 0 for no effect and ±100 for the full control effect; nearly all actives have a fitted effect of over 75% in size
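Enzyme 20 nM + cpd, 15 min RT; add b-H3K9 pep 500 nM / SAM 20 uM; 2 h RT; anti-H3K9me1 Ab 0.5 ug/mL + SA donor / anti-rabbit acceptor beads 20 ug/mL each, 10 min; AlphaScreen read.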
An asterisk follows results filed as active; ? = inconclusive; nt = no result shown; ! = repeats disagree; [ ] = another dose, or the depositor's remark. Calls come from the whole dose curve; as a rule, active = well fitted curve in the direction sought with a large enough effect; inconclusive = small, poorly fitted or top-dose-only effect, or another doubt; inactive = no such curve, though single readings can be large; an effect the other way counts as inactive or inconclusive. Potency is the fitted concentration of half-maximal effect.

SMILES	BAZ2B inh	JMJD2A Tudor inh	HP1b chromo inh	GLS inh	G9a block
CCOC(=O)C1=C(C)N(c2ccc(OC)cc2)C(=O)/C1=C\c1ccc(O)c(OCC)c1	50µM*	14µM*	?	-2%	?
CCOC(=O)C1=C(C)Nc2ccccc2S1	40µM*	?	?	11%	nt
Cc1cc(C)c(OCCNCc2ccccc2)c(C)c1	50µM*	1.1µM*	-24%	3%	7.1µM*
CC1CCN(S(=O)(=O)c2ccc(NC(=O)CCN3C(=O)c4ccccc4C3=O)cc2)CC1	-30%	-22%	14%	-7%	-1%
Cc1cnc(NC(=O)c2cccc(S(=O)(=O)N3CC(C)OC(C)C3)c2)s1 (stereo not given)	nt	-12%	36%	2%	-1%
COc1ccccc1N1CCN(C(CNS(C)(=O)=O)c2cccnc2)CC1 (stereo not given)	nt	-8%	58%	26%	-49%
O=C(CN1C(=O)S/C(=C\c2cc(Cl)c(O)c(Cl)c2)C1=O)Nc1ccccc1	45µM*	?	-16%	30%	nt
CCCN(C(=O)CN1C(=O)NC2(CCCCCC2)C1=O)C1CCS(=O)(=O)C1 (stereo not given)	0%	-13%	15%	3%	0%
COc1ccccc1C(=O)NNC(=S)NC(=O)c1cc(OC)c(OC)c(OC)c1	-4%	-30%	32%	14%	13µM*
O=C(O)c1cc(N/N=C/c2ccc(-c3ccccc3)cc2)ccc1Cl	?	32µM*	-25%	?	17%[0.501 µM]
COc1ccc(/C=C2/C(=O)N(c3ccccc3)N=C2C)cc1Br	13µM*	18µM*	22µM*	5%	35µM*
CC(=NNC(=S)N1CC2CCC(CC2)C1)c1ccccn1	nt	nt	nt	-2%	nt
CS(=O)(=O)c1cccc(-c2nnc(NC(=O)c3ccc4ncsc4c3)o2)c1	4%	?	27%	11%	?
c1cc2c3c(cccc3c1)NC1(CCCCC1)N2	-32%	-30%	-7%	-2%	1.1µM*
COc1cc2c3nnc(-c4ccc(F)cc4)c-3cn(Cc3ccc(F)cc3)c2cc1OC	-2%	-23%	23%	3%	50µM*
NNC(=O)CCS(=O)(=O)c1ccc2ccccc2c1	-8%	-6%	33%	21%	?
Cc1ccc(S(=O)(=O)CCC(=O)N2CCN(c3ccccc3O)CC2)cc1	nt	-9%	22%	?	nt
COc1cccc(CNC(=O)Cc2ccc(NC(=O)C3=C(C)OCCS3)cc2)c1	50µM*	?	17%	-2%	-13%
CCOC(=O)C1CCCN(Cc2ccc(OCC)cc2)C1 (stereo not given)	?	20µM*	?	25%	8.9µM*
O=[N+]([O-])c1cccc(/C=N/n2c(C3CCCCC3)n[nH]c2=S)c1	10%	?	8%	-9%	1.6µM*
CC1(C)CC(=O)N(CC(=O)NCc2ccccc2)c2ccccc2S1(=O)=O	-6%	-6%	35%	-6%	18%[59 µM]
CC(=O)c1cccc(N(CC(=O)NC2CCCCC2)C(=O)c2csnn2)c1	3%	-12%	-4%	0%	32%
O=C(NCCN1CCOCC1)C1CCN(Cc2ccccc2O)CC1	45µM*	1.4µM*	?	22%	22µM*
CC(C)NC(=O)c1ccc2c(c1)nc1n2CCCCC1	3%	-2%	23%[57 µM]	-2%	-20%[59 µM]
NNC(=O)COc1ccc(-c2n[nH]c(C(F)(F)F)c2-c2ccc(Br)cc2)c(O)c1	-13%	-16%	23%	1%	15%[59 µM]
O=C(OC(C(=O)NC1CCCCC1)c1ccccn1)c1cccs1 (stereo not given)	-20%	-2%[57.1 µM]	64%	-1%	8%[12.7 µM]
COc1ccc(/C=C/C(=O)NCC(=O)N/N=C(\C)Cc2ccccc2)cc1	1%	0%	22%	-9%	8%
Fc1ccc(C(c2nnnn2Cc2cccs2)N2CCN(c3ccccc3)CC2)cc1 (stereo not given)	-4%	-32%	24%	17%	-4%[59 µM]
CC1CCC/C(=N/Nc2nc3ccccc3s2)C1 (stereo not given)	?	?	?	4%	-7%
COc1ccc2c(COC(=O)c3n[nH]c4ccccc34)cc(=O)oc2c1	-9%	-14%	7%	-11%	-1%[12.7 µM]

Screening data deposited in PubChem by National Center for Advancing Translational Sciences (NCATS).
